Records with an inconclusive call do not appear. Where a call stands in place of a potency, no number is given. Calls of active or inactive are those of the source. Unless noted, the call rests on the fitted dose curve.
System: not listed separately
Assay: qHTS for Inhibitors of the Functional Ribonucleoprotein Complex (vRNP) of Lymphocytic Choriomeningitis Arenaviruses (LCMV): Viability assay - alamar blue signal for LCMV Primary Screen (AID 1347085; calls by dose curve; tested in HEK293 reporter line; further: nearly all actives have a fitted effect of over 80% in size; further: potency means the concentration at half of the fitted maximal effect)
Settings: alamar blue viability counter-screen, LCMV vRNP screen cells; series mostly up to 57.5 µM; activity change, negative = lower viability: at the top concentration

Row | Structure (SMILES) | Potency | activity change, negative = lower viability
1 | CN1CCN(C2=Nc3ccccc3Oc3ccc(Cl)cc32)CC1 | inactive | 
2 | COc1ccccc1Oc1c(NS(=O)(=O)c2ccc(C(C)(C)C)cc2)nc(-c2ncccn2)nc1OCCO |  | 15.9% (inactive)
3 | CCCCc1ncc(/C=C(\Cc2cccs2)C(=O)O)n1Cc1ccc(C(=O)O)cc1 |  | 11.9% (inactive)
4 | OCCN1CCN(CCCN2c3ccccc3Sc3ccc(Cl)cc32)CC1 |  | -1.31% (inactive)
5 | C[C@]12CC[C@@H]3c4ccc(O)cc4C[C@@H](CCCCCCCCCS(=O)CCCC(F)(F)C(F)(F)F)[C@H]3[C@@H]1CC[C@@H]2O (stereo partly drawn) |  | 17.8% (inactive)
6 | CNCCCN1c2ccccc2CCc2ccccc21 | inactive | 
7 | CC(C)Oc1ccc2c(=O)c(-c3ccccc3)coc2c1 | inactive | 
8 | O=C(O)P(=O)(O)O |  | 4.61% (inactive)
9 | CC/C(=C(\c1ccccc1)c1ccc(OCCN(C)C)cc1)c1ccccc1 |  | 15.8% (inactive)
10 | Cc1ccsc1C(=CCCN1CCC[C@@H](C(=O)O)C1)c1sccc1C |  | -11.9% (inactive)
11 | NCCCC(O)(P(=O)(O)O)P(=O)(O)O | inactive | 
12 | CC1(C)NC(=O)N(c2ccc([N+](=O)[O-])c(C(F)(F)F)c2)C1=O | inactive | 
13 | COc1ccccc1OCC(O)COC(N)=O (stereo not drawn) | inactive | 
14 | CCC1C(=O)OCC1Cc1cncn1C (stereo not drawn) | inactive | 
15 | COc1cc2c(N3CCN(C(=O)Nc4ccc(OC(C)C)cc4)CC3)ncnc2cc1OCCCN1CCCCC1 | inactive | 
16 | CN1C(CCl)Nc2cc(Cl)c(S(N)(=O)=O)cc2S1(=O)=O (stereo not drawn) |  | 6.49% (inactive)
17 | Clc1ccc2c(c1)C(N1CCNCC1)=Nc1ccccc1O2 | inactive | 
18 | O[C@@H]1CO[C@H]2[C@@H]1OC[C@@H]2O |  | 1.73% (inactive)
19 | Cc1ccccc1C(OCCN(C)C)c1ccccc1 (stereo not drawn) | inactive | 
20 | O=C(CCCCCCC(=O)Nc1ccccc1)NO | 7.69 µM (active) | 

Row | Structure (SMILES) | Potency | activity change, negative = lower viability
21 | O=C(O)COCCN1CCN(C(c2ccccc2)c2ccc(Cl)cc2)CC1 (stereo not drawn) | inactive | 
22 | Cc1ccc(-c2cc(C(F)(F)F)nn2-c2ccc(S(N)(=O)=O)cc2)cc1 | inactive | 
23 | CCCNC(=O)NS(=O)(=O)c1ccc(Cl)cc1 | inactive | 
24 | Oc1cn2c(n1)Nc1ccc(Cl)c(Cl)c1C2 |  | 6.5% [at 24.7 µM] (inactive)
25 | C[C@H]1c2cccc(O)c2C(O)=C2C(=O)[C@]3(O)C(O)=C(C(N)=O)C(=O)[C@@H](N(C)C)[C@@H]3[C@@H](O)[C@@H]21 | inactive | 
26 | COc1ccccc1OCC(O)CN1CCN(CC(=O)Nc2c(C)cccc2C)CC1 (stereo not drawn) | inactive | 
27 | NS(=O)(=O)c1cc2c(cc1C(F)(F)F)NCNS2(=O)=O |  | 0.346% (inactive)
28 | CN1CCC(=C2c3ccccc3C=Cc3ccccc32)CC1 | inactive | 
29 | O=C1C(=O)c2ccccc2C(O)=C1C1CCC(c2ccc(Cl)cc2)CC1 (stereo not drawn) |  | -7.45% (inactive)
30 | CCOC(=O)c1ncn2c1CN(C)C(=O)c1cc(F)ccc1-2 | inactive | 
31 | CCCN1C[C@H](CSC)C[C@@H]2c3cccc4[nH]cc(c34)C[C@H]21 | inactive | 
32 | CCOC(=O)Nc1ccc2c(c1)N(C(=O)CCN1CCOCC1)c1ccccc1S2 |  | -6.04% (inactive)
33 | O=C1[C@H](CC[C@H](O)c2ccc(F)cc2)[C@@H](c2ccc(O)cc2)N1c1ccc(F)cc1 |  | -7.47% (inactive)
34 | Cc1ccc(-n2[nH]c(C)c(N=Nc3cccc(-c4cccc(C(=O)O)c4)c3O)c2=O)cc1C |  | 8.38% (inactive)
35 | O=c1[nH]cnc2c1ncn2[C@H]1CC[C@@H](CO)O1 |  | 6.17% (inactive)
36 | COc1cc2nc(N3CCN(C(=O)C4COc5ccccc5O4)CC3)nc(N)c2cc1OC (stereo not drawn) | inactive | 
37 | CCOC(=O)N1CCC(=C2c3ccc(Cl)cc3CCc3cccnc32)CC1 |  | -0.835% (inactive)
38 | Cc1ccnc2c1NC(=O)c1cccnc1N2C1CC1 |  | -19.4% (inactive)
39 | CN(C)CCc1c[nH]c2ccc(C[C@H]3COC(=O)N3)cc12 | inactive | 

Molecular target: Nucleoprotein (Lymphocytic choriomeningitis virus (strain Armstrong)) (UniProt P09992)
Assay: qHTS for Inhibitors of the Functional Ribonucleoprotein Complex (vRNP) of Lymphocytic Choriomeningitis Arenaviruses (LCMV): LCMV Primary Screen - GLuc reporter signal (AID 1347086); further: nearly all actives have a fitted effect of over 70% in size
Settings: LCMV minigenome vRNP cell assay, Gaussia luciferase reporter; series mostly up to 57.5 µM; activity change, negative = inhibition: at the top concentration

Sequence of Nucleoprotein (Lymphocytic choriomeningitis virus (strain Armstrong)) (P09992 whole entry, looked up): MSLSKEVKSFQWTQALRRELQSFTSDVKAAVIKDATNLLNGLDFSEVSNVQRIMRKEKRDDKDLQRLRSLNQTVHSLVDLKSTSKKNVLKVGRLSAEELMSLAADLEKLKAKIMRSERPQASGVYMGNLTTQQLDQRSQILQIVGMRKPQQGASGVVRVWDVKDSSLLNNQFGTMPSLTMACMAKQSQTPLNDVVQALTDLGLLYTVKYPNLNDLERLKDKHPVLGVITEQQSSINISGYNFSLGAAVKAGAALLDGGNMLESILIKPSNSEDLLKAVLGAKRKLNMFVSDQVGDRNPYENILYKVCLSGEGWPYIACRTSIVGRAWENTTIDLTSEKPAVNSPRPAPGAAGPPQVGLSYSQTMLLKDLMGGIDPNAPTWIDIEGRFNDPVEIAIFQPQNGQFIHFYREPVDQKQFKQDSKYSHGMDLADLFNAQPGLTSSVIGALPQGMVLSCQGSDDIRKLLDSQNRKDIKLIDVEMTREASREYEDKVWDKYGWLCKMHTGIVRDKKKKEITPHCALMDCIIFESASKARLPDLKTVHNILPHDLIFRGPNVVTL

Row | Structure (SMILES) | Potency | activity change, negative = inhibition
40 | CN1CCN(C2=Nc3ccccc3Oc3ccc(Cl)cc32)CC1 | inactive | 
41 | COc1ccccc1Oc1c(NS(=O)(=O)c2ccc(C(C)(C)C)cc2)nc(-c2ncccn2)nc1OCCO |  | 22.7% (inactive)
42 | CCCCc1ncc(/C=C(\Cc2cccs2)C(=O)O)n1Cc1ccc(C(=O)O)cc1 |  | -12.5% (inactive)
43 | OCCN1CCN(CCCN2c3ccccc3Sc3ccc(Cl)cc32)CC1 |  | -10.6% (inactive)
44 | C[C@]12CC[C@@H]3c4ccc(O)cc4C[C@@H](CCCCCCCCCS(=O)CCCC(F)(F)C(F)(F)F)[C@H]3[C@@H]1CC[C@@H]2O (stereo partly drawn) |  | 6.26% (inactive)
45 | CNCCCN1c2ccccc2CCc2ccccc21 | inactive | 
46 | CC(C)Oc1ccc2c(=O)c(-c3ccccc3)coc2c1 | inactive | 
47 | O=C(O)P(=O)(O)O |  | 6.69% (inactive)
48 | CC/C(=C(\c1ccccc1)c1ccc(OCCN(C)C)cc1)c1ccccc1 |  | -2.48% (inactive)
49 | Cc1ccsc1C(=CCCN1CCC[C@@H](C(=O)O)C1)c1sccc1C |  | 0.915% (inactive)
50 | NCCCC(O)(P(=O)(O)O)P(=O)(O)O | inactive | 
51 | CC1(C)NC(=O)N(c2ccc([N+](=O)[O-])c(C(F)(F)F)c2)C1=O | inactive | 
52 | COc1ccccc1OCC(O)COC(N)=O (stereo not drawn) | inactive | 
53 | CCC1C(=O)OCC1Cc1cncn1C (stereo not drawn) | inactive | 
54 | COc1cc2c(N3CCN(C(=O)Nc4ccc(OC(C)C)cc4)CC3)ncnc2cc1OCCCN1CCCCC1 | inactive | 
55 | CN1C(CCl)Nc2cc(Cl)c(S(N)(=O)=O)cc2S1(=O)=O (stereo not drawn) |  | 0.109% (inactive)
56 | Clc1ccc2c(c1)C(N1CCNCC1)=Nc1ccccc1O2 | inactive | 
57 | O[C@@H]1CO[C@H]2[C@@H]1OC[C@@H]2O |  | 0.603% (inactive)
58 | Cc1ccccc1C(OCCN(C)C)c1ccccc1 (stereo not drawn) | inactive | 
59 | O=C(CCCCCCC(=O)Nc1ccccc1)NO |  | -29.1% (inactive)

Row | Structure (SMILES) | Potency | activity change, negative = inhibition
60 | O=C(O)COCCN1CCN(C(c2ccccc2)c2ccc(Cl)cc2)CC1 (stereo not drawn) | inactive | 
61 | Cc1ccc(-c2cc(C(F)(F)F)nn2-c2ccc(S(N)(=O)=O)cc2)cc1 | inactive | 
62 | CCCNC(=O)NS(=O)(=O)c1ccc(Cl)cc1 | inactive | 
63 | Oc1cn2c(n1)Nc1ccc(Cl)c(Cl)c1C2 |  | -0.984% [at 24.7 µM] (inactive)
64 | C[C@H]1c2cccc(O)c2C(O)=C2C(=O)[C@]3(O)C(O)=C(C(N)=O)C(=O)[C@@H](N(C)C)[C@@H]3[C@@H](O)[C@@H]21 | inactive | 
65 | COc1ccccc1OCC(O)CN1CCN(CC(=O)Nc2c(C)cccc2C)CC1 (stereo not drawn) | inactive | 
66 | NS(=O)(=O)c1cc2c(cc1C(F)(F)F)NCNS2(=O)=O |  | -7.07% (inactive)
67 | CN1CCC(=C2c3ccccc3C=Cc3ccccc32)CC1 | inactive | 
68 | O=C1C(=O)c2ccccc2C(O)=C1C1CCC(c2ccc(Cl)cc2)CC1 (stereo not drawn) |  | 5.6% (inactive)
69 | CCOC(=O)c1ncn2c1CN(C)C(=O)c1cc(F)ccc1-2 | inactive | 
70 | CCCN1C[C@H](CSC)C[C@@H]2c3cccc4[nH]cc(c34)C[C@H]21 | inactive | 
71 | CCOC(=O)Nc1ccc2c(c1)N(C(=O)CCN1CCOCC1)c1ccccc1S2 |  | -3.48% (inactive)
72 | O=C1[C@H](CC[C@H](O)c2ccc(F)cc2)[C@@H](c2ccc(O)cc2)N1c1ccc(F)cc1 |  | -15% (inactive)
73 | Cc1ccc(-n2[nH]c(C)c(N=Nc3cccc(-c4cccc(C(=O)O)c4)c3O)c2=O)cc1C |  | 16.1% (inactive)
74 | O=c1[nH]cnc2c1ncn2[C@H]1CC[C@@H](CO)O1 |  | 40.5% (inactive)
75 | COc1cc2nc(N3CCN(C(=O)C4COc5ccccc5O4)CC3)nc(N)c2cc1OC (stereo not drawn) | inactive | 
76 | CCOC(=O)N1CCC(=C2c3ccc(Cl)cc3CCc3cccnc32)CC1 |  | -0.116% (inactive)
77 | Cc1ccnc2c1NC(=O)c1cccnc1N2C1CC1 |  | -11.5% (inactive)
78 | CN(C)CCc1c[nH]c2ccc(C[C@H]3COC(=O)N3)cc12 | inactive | 

Source: PubChem BioAssay (NCATS)
